Inconclusive results are not listed. The source made the active and inactive calls. Unless noted, the call rests on the fitted dose curve; in most records, active means well fitted curve in the direction sought with a large enough effect in the repeat runs; inconclusive means weak or mixed curves; inactive means no such curve, though single readings can be large; an effect the other way counts as inactive or inconclusive.
Legend:
[1] = qHTS assay to identify small molecule agonists of the peroxisome proliferator-activated receptor delta (PPARd) signaling pathway - cell viability counter screen (AID 743211); further: nearly all actives have a fitted effect of over 55% in size
In short: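 Viability was measured as CellTiter-Glo luminescence (30 min, room temperature) in the same wells as the beta-lactamase readout. GeneBLAzer PPARd UAS-bla HEK293H cells received compound after 5 h plating and were incubated 17 h at 37 C.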

[2] = target: Peroxisome proliferator-activated receptor delta (Homo sapiens) (UniProt Q03181); assay: qHTS assay to identify small molecule agonists of the peroxisome proliferator-activated receptor delta (PPARd) signaling pathway (AID 743212; calls by dose curve)
In short: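 Tox21 library screened in GeneBLAzer PPARd UAS-bla HEK293H cells. After compound treatment at 37 C, a FRET-based beta-lactamase substrate was applied for 2 h and fluorescence recorded.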

[3] = qHTS assay to identify small molecule antagonists of the peroxisome proliferator-activated receptor delta (PPARd) signaling pathway - cell viability counter screen (AID 743213); further: nearly all actives have a fitted effect of over 50% in size
In short: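 PPARd-bla HEK293H cells were treated with compounds plus agonist L165041 (300 nM final) for 17 h at 37 C. Viability was then read in the same wells by CellTiter-Glo luminescence after 30 min at room temperature.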

[4] = target: Peroxisome proliferator-activated receptor delta (Homo sapiens) (UniProt Q03181); assay: qHTS assay to identify small molecule antagonists of the peroxisome proliferator-activated receptor delta (PPARd) signaling pathway (AID 743215; active means well fitted inhibition curve with a large enough effect in the signal ratio in the repeat runs, not every such curve was filed as active; the % refers to the signal ratio;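 further: cells stimulated with agonist L165041 at 300 nM final during compound exposure; series mostly up to about 62 µM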)
In short: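 Plated HEK293H PPARd-bla cells rested 5 h at 37 C and 5% CO2. Compound, then agonist L165041 at 300 nM final, was added; 17 h at 37 C followed. Substrate loading, 2 h room temperature, fluorescence measured.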

[5] = target: Bile acid receptor (Homo sapiens) (UniProt Q96RI1); assay: qHTS assay to identify small molecule antagonists of the farnesoid-X-receptor (FXR) signaling pathway (AID 743217; active means well fitted inhibition curve with a large enough effect in the signal ratio in the repeat runs, not every such curve was filed as active; the % refers to the signal ratio)
In short: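 Screen of the Tox21 10K library in quantitative HTS format using FXR-UAS-bla HEK 293T reporter cells. Agonist chenodeoxycholic acid, 50 uM final, added with compounds; 16 h incubation at 37 °C; beta-lactamase FRET fluorescence measured.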

[6] = qHTS assay to identify small molecule agonists of the farnesoid-X-receptor (FXR) signaling pathway - cell viability counter screen (AID 743218); further: nearly all actives have a fitted effect of over 45% in size
In short: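 Viability of FXR-bla HEK 293T cells is measured by ATP-based CellTiter-Glo luminescence following 16 h compound treatment at 37 C and a prior 2 h room-temperature beta-lactamase substrate step.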

[7] = target: Bile acid receptor (Homo sapiens) (UniProt Q96RI1); assay: qHTS assay to identify small molecule agonists of the farnesoid-X-receptor (FXR) signaling pathway (AID 743220; active means well fitted activation curve with a large enough effect in the signal ratio in the repeat runs, not every such curve was filed as active; the % refers to the signal ratio)
In short: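 FXR-UAS-bla HEK 293T cells carrying a UAS-driven beta-lactamase reporter were plated for 5 h at 37C/5% CO2, then exposed to DMSO-dissolved Tox21 10K compounds for 16 h at 37C. A LiveBLAzer B/G FRET substrate was loaded for 2 h at room temperature before fluorescence reading.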

[8] = qHTS assay to identify small molecule antagonists of the farnesoid-X-receptor (FXR) signaling pathway - cell viability counter screen (AID 743221; active means well fitted cell-killing curve with a large enough effect in the repeat runs, not every such curve was filed as active; further: nearly all actives have a fitted effect of over 50% in size)
In short: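 Cytotoxicity counter screen run in the FXR-bla reporter wells: HEK 293T cells exposed to compound with 50 uM (final) chenodeoxycholic acid for 16 h, 37 C, then viability measured by CellTiter-Glo luminescence after 30 min, room temperature.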

[9] = target: Vitamin D3 receptor (Homo sapiens) (UniProt P11473); assay: qHTS assay to identify small molecule agonists of the vitamin D receptor (VDR) signaling pathway (AID 743222; calls by dose curve)
In short: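 Fluorescence from cleaved LiveBLAzer B/G FRET substrate served as readout. VDR-bla cells had been treated 16 h at 37C with test compounds in DMSO, following a 4 h settling period, and substrate was loaded for 2 h at RT.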

[10] = target: Vitamin D3 receptor (Homo sapiens) (UniProt P11473); assay: qHTS assay to identify small molecule antagonists of the vitamin D receptor (VDR) signaling pathway (AID 743223; active means well fitted inhibition curve with a large enough effect in the signal ratio in the repeat runs, not every such curve was filed as active; the % refers to the signal ratio)
In short: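 Antagonist mode: compound added to VDR-bla cells alongside agonist 1alpha,25-dihydroxyvitamin D3 (3 nM final), incubation 16 h at 37C. Read-out is LiveBLAzer FRET fluorescence, 2 h at room temperature.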

[11] = qHTS assay to identify small molecule agonists of the vitamin D receptor (VDR) signaling pathway - cell viability counter screen (AID 743224); further: series mostly up to about 63 µM; nearly all actives have a fitted effect of over 50% in size
In short: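 Compounds were pin-transferred onto VDR-bla cells plated 4 h earlier; following 16 h incubation at 37C, cell viability was quantified by CellTiter-Glo luminescence after 30 min at room temperature.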

[12] = qHTS assay to identify small molecule antagonists of the vitamin D receptor (VDR) signaling pathway - cell viability counter screen (AID 743225); further: nearly all actives have a fitted effect of over 50% in size
In short: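 Cytotoxicity counter screen read by CellTiter-Glo luminescence (30 min, room temperature) in the same wells as the VDR-bla antagonist readout. HEK 293T VDR-UAS-bla cells had 16 h at 37C with compound and 3 nM (final) 1-alpha,25-dihydroxyvitamin D3, then 2 h with FRET substrate.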

[13] = qHTS assay to identify small molecule agonists of the NFkB signaling pathway (AID 1159509; active means well fitted curve in the direction sought with a large enough effect in the signal ratio in the repeat runs, not every such curve was filed as active; the % refers to the signal ratio; further: series mostly up to about 61 µM)
In short: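 Agonist activity was read as beta-lactamase-driven FRET change (460 and 530 nm emission, 405 nm excitation) following 1.5 hr substrate loading at room temperature. Beforehand, ME-180 NFkB-bla reporter cells were treated with compounds for 5 hr at 37 C.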

[14] = qHTS assay to identify small molecule agonists of the NFkB signaling pathway - cell viability counter screen (AID 1159515; calls by dose curve; further: series mostly up to about 61 µM; nearly all actives have a fitted effect of over 55% in size)
In short: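 Parallel cytotoxicity counter screen in ME-180 cells carrying an NFkB-response-element beta-lactamase reporter, 2,000 cells/well. Compound exposure lasted 5 hr at 37 C, 5% CO2. Cell viability was quantified by CellTiter-Glo luminescence.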

[15] = qHTS assay to identify small molecule agonists of the endoplasmic reticulum stress response signaling pathway (AID 1159516; active means well fitted activation curve with a large enough effect in the signal ratio in the repeat runs, not every such curve was filed as active; the % refers to the signal ratio)
In short: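 Using a HeLa line with an ESRE-driven beta-lactamase gene, agonist activity was measured by FRET substrate fluorescence (460 and 530 nm emission) after cells were treated with compounds for 5 hr at 37 C and 5% CO2.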

[16] = qHTS assay to identify small molecule agonists of the endoplasmic reticulum stress response signaling pathway - cell viability counter screen (AID 1159517; calls by dose curve)
In short: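 In parallel with the ESRE reporter read, cytotoxicity was scored by CellTiter-Glo luminescence (30 min, room temperature) on HeLa ESRE-bla cells dosed for 5 hr.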

[17] = qHTS assay to identify small molecule antagonists of the retinoid-related orphan receptor gamma (ROR-gamma) signaling pathway - cell viability counter screen (AID 1159520); further: nearly all actives have a fitted effect of over 50% in size
In short: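 Tet-on ROR gamma CHO cells were given compounds for 2 hr, then doxycycline hyclate at 1 uM final, and incubated 16 hr at 37 C. Viability was measured as ATP content by CellTiter-Glo luminescence.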

[18] = qHTS assay to identify small molecule agonists of the AP-1 signaling pathway - cell viability counter screen (AID 1159525; calls by dose curve; further: nearly all actives have a fitted effect of over 55% in size)
In short: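 Same-well cytotoxicity counter screen of the Tox21 10K library in ME-180 cells. The readout is ATP-dependent luminescence after 5 h compound treatment. Data are normalised to DMSO and tetra n-octyl ammonium bromide controls.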

[19] = qHTS assay to identify small molecule agonists of the AP-1 signaling pathway (AID 1159526; calls by dose curve)
[20] = target: Nuclear receptor ROR-gamma (Homo sapiens) (UniProt P51449); assay: qHTS assay to identify small molecule antagonists of the retinoid-related orphan receptor gamma (ROR-gamma) signaling pathway (AID 1159521)
In short: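 Antagonist read-out: drop in luminescence (ONE-Glo) from an RORE-LUC reporter in CHO cells with doxycycline-inducible ROR-gamma; 2 hr compound pretreatment, 1 uM doxycycline, 16 hr incubation at 37 C.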

Measured: Potency

Chain of Vitamin D3 receptor (Homo sapiens) (P11473 whole entry, looked up): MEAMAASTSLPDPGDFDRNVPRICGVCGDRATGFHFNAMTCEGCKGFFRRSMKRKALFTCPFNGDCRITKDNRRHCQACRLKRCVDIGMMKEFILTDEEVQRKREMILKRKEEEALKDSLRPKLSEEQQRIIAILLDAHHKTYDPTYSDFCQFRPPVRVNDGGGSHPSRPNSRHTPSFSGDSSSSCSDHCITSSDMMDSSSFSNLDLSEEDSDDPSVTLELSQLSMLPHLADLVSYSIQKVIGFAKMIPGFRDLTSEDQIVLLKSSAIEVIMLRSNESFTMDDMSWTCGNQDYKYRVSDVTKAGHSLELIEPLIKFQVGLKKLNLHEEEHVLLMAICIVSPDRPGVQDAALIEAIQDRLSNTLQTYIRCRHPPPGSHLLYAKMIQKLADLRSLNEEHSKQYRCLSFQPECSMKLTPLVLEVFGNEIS
Chain of Bile acid receptor (Homo sapiens) (Q96RI1 whole entry, looked up): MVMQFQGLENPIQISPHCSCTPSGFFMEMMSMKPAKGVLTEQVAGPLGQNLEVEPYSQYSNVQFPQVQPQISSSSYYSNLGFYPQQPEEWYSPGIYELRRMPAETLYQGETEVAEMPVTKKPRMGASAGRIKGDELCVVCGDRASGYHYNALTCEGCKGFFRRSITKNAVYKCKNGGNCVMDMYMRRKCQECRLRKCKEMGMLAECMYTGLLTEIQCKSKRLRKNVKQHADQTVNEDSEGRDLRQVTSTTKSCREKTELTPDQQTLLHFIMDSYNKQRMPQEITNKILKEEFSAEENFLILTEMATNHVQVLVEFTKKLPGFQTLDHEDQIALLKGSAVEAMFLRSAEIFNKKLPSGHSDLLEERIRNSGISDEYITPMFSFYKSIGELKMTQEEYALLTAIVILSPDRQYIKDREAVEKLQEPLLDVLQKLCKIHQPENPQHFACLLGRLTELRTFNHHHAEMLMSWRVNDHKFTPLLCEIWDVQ
Chain of Peroxisome proliferator-activated receptor delta (Homo sapiens) (Q03181 whole entry, looked up): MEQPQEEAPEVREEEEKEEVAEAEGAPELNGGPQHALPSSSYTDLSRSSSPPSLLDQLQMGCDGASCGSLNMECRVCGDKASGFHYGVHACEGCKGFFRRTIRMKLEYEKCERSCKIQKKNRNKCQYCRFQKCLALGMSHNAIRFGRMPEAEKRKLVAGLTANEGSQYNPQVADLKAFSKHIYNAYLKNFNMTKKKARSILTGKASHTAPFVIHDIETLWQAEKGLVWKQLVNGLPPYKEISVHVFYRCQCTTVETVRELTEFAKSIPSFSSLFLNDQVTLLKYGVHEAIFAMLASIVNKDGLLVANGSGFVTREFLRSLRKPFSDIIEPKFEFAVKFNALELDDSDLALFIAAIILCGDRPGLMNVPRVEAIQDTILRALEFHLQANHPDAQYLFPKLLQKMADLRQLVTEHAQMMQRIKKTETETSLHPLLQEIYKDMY

FC(F)(F)C(F)(F)C(F)(F)C(F)(F)C(F)(F)C(F)(F)C(F)(F)C(F)(F)Br
not listed: [20]
inactive: all other assays above

O=C1CCC(C2CCCCC2)CC1
not listed: [6] | [8] | [20]
inactive: all other assays above

Oc1ccccc1C=NCc1ccccc1
not listed: [5] | [20]
inactive: all other assays above

CCCN(CCC)C(=O)C(CCC(=O)O)NC(=O)c1ccccc1 (configuration not stated)
not listed: [5] | [7] | [8] | [10] | [18]
inactive: all other assays above

CC(=O)N(CC(O)CN(C(C)=O)c1c(I)c(C(=O)NCC(O)CO)c(I)c(C(=O)NCC(O)CO)c1I)c1c(I)c(C(=O)NCC(O)CO)c(I)c(C(=O)NCC(O)CO)c1I (configuration not stated)
not listed: [20]
inactive: all other assays above

CCCCCCCCOC(=O)CCCCCCCCC(=O)OCCCCCCCC
not listed: [5] | [9] | [18]
inactive: all other assays above

O=C(O)[C@@H](O)[C@H](O)[C@H](O)[C@@H](O)C(=O)O
not listed: [5] | [7] | [8] | [9] | [10] | [18]
inactive: all other assays above

c1ccc(CN(CC2=NCCN2)c2ccccc2)cc1
not listed: [1] | [2] | [4] | [5] | [7] | [8] | [10] | [20]
inactive: all other assays above

CN1C(=O)CC(c2ccccc2)C1=O (configuration not stated)
not listed: [2] | [4] | [5] | [9] | [10] | [20]
inactive: all other assays above

CCCNC(C)C(=O)Nc1c(C)csc1C(=O)OC (configuration not stated)
not listed: [2] | [4] | [5] | [7] | [9] | [20]
inactive: all other assays above

CS(=O)(=O)c1ccc([C@@H](O)[C@@H](CF)NC(=O)C(Cl)Cl)cc1
not listed: [5] | [8] | [9] | [10] | [16] | [20]
inactive: all other assays above

CCCCC(=O)O[C@]1(C(=O)CO)[C@H](C)C[C@H]2[C@@H]3CCC4=CC(=O)C=C[C@]4(C)[C@@]3(F)[C@@H](O)C[C@@]21C
not listed: [2] | [3] | [4] | [5] | [7] | [20]
inactive: all other assays above
